High-throughput results (PubChem)
Hits are enriched below; roughly 2.1% of the tested compounds scored in any of these assays.
Abeta rescue: qHTS for compounds that reverse cellular toxicity of Amyloid beta (A-beta) peptide in yeast: Primary Screen | Potency, µM (doses to about 46.1 µM), most hits filed as activators | 410,000 compounds, 0.063% hits | yeast expressing A-beta42, growth rescue, OD600, 48 h; response scale: 0% DMSO, 100% iron-clioquinol control; also: nearly all actives have a fitted effect of over 55% in size
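Growth rescue measured by 600 nm absorbance after 48 h yeast culture at 30 C with compound. Values normalized between DMSO and an equimolar ferric chloride plus clioquinol control.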
TDP43 rescue: qHTS of TDP-43 Inhibitors | Potency, µM (titrated, usually from 46.1 µM), for inactives: at the highest dose growth rescue (activation), hits mostly activators | TDP-43 expressing yeast growth rescue, BacTiter-Glo, 24 h | AID 652104, 2013 | 410,000 compounds, 1.8% hits; also: % of control where 0% means no effect; nearly all actives have a fitted effect of over 50% in size
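Yeast cells expressing TDP-43 under galactose induction are exposed to compounds for 24 hr at 30 deg C. BacTiter-Glo luminescence measures growth, so protective compounds score as activators.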
FUS yeast rescue: qHTS for Suppressors of FUS Proteinopathy: Primary screen using FUS-linked yeast assay; 390,000 compounds, 0.24% hits; S. cerevisiae FUS-expressing, growth rescue, OD600, 24 h; Potency, µM (titrated, usually from 76.6 µM), most hits filed as activators;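 also: plate controls were DMSO vehicle for no effect and reference control for full effect; nearly all actives have a fitted effect of over 55% in size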
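Quantitative HTS measuring growth restoration of FUS-toxic yeast. Galactose-induced cells (OD 0.005) were exposed 24hr at 30C to compounds at several concentrations, then absorbance at 600 nm was recorded.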
aSyn rescue: qHTS of alpha-syn Inhibitors; Yeast expressing alpha-synuclein, growth rescue, BacTiter-Glo, 24 h; Potency, µM (doses to about 46.1 µM), inactives show at the top dose growth rescue (activation), hits mostly activators; 370,000 compounds, 0.14% hits; also: % of control where 0% means no effect; nearly all actives have a fitted effect of over 65% in size
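Galactose-induced alpha-syn yeast (OD600=0.02, raffinose-pregrown) + pinned cpd, 24 hr, 30 deg C; growth by BacTiter-Glo luminescence. Growth restoration scores as activation.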
* hit, by the source's call; i = inactive; u = inconclusive; x = not tested or not shown; [ ] = remark or other dose. Calls follow the shape of the dose curve; as a rule, active = well fitted curve in the direction sought with a large enough effect; inconclusive = small, poorly fitted or top-dose-only effect, or another doubt; inactive = no such curve, though single readings can be large; an effect the other way counts as inactive or inconclusive. Potency is read from the fitted curve at half-maximal effect.

SMILES	Abeta rescue	TDP43 rescue	FUS yeast rescue	aSyn rescue
CCN(CC)CCNC(=O)Cn1nc(C)c2c(C)n(-c3ccccc3)nc2c1=O	i	18%	i	x
OC[C@@H]1CN(Cc2ccc(Cl)cc2)C[C@H](n2cnc3c(N4CCN(c5ccccc5)CC4)ncnc32)O1	i	32µM*	u	u
Nc1c2c(=O)oc(-c3ccccc3)cc2nn1-c1ccccc1	i	14µM*	i	25%
Nc1nc(SCc2ccc(Cl)cc2)ns1	u	16µM*	i	-5%
O=C(N/N=C/c1c(O)ccc2ccccc12)C(=O)N1CCCC1	u	2%	i	22µM*
COc1cccc(CNC(=O)COC(=O)C2CCN(c3ccc(C(F)(F)F)cn3)CC2)c1	i	13µM*	x	2%
CC(=O)Nc1ncc2c(n1)CC(c1ccco1)CC2=O (stereo not drawn)	i	-1%	i	-4%
CCCCC(CC)CNC(=O)c1[nH]c(C)c(C(C)=O)c1C (stereo not drawn)	i	13µM*	i	-1%
CCCCN(CC)S(=O)(=O)c1ccc(C(=O)Nc2nnc(CSC)o2)cc1	i	u	i	32µM*
Cc1ccccc1CS(=O)(=O)Cc1ccc(C(=O)NCc2ccc(F)cc2)o1	i	23%	i	5%
O=C(CN1N=C(C(F)(F)F)CC1(O)c1ccc([N+](=O)[O-])cc1)c1ccccc1 (stereo not drawn)	i	16µM*	i	16%
Oc1ccc(C[C@H]2CNC(=S)N2CC2CCCN2C[C@H](Cc2ccc(O)cc2)N2C[C@H](Cc3ccc(O)cc3)N(CC3CCCCC3)C2=S)cc1 (stereo partly drawn)	i	11µM*	u	-41%
O=C(c1noc2c1CCCCC2)N1CCN(c2ccc(Cl)cc2)CC1	i	11%	i	x
O=C(CSc1ccc(-c2ccccn2)nn1)NCc1ccccc1	i	-10%	i	-2%
CC(C)c1ccc2nc(NC(=O)C3CC3)sc2c1	i	22µM*	i	-15%
CC(=O)c1ccc(NC(=O)Cn2nc(N3CCN(c4ccccc4)CC3)ccc2=O)cc1	i	0%	i	x
Cc1ccc2c(c1)-c1nc(-c3ccc4c(c3)NC(=O)CO4)cc(-c3ccc(Cl)cc3)c1CO2	i	10%	i	x
O=C(COC(=O)/C=C/c1ccc(C(F)(F)F)cc1)NC1CCCC1	i	10µM*	i	11%
O=C(C#Cc1ccccc1)c1ccc([N+](=O)[O-])cc1	i	11µM*	i	-14%
CC(=O)N1N=C(c2cccc([N+](=O)[O-])c2)OC1(C)c1cccs1 (stereo not drawn)	i	u	i	0%
Cc1cc(C)cc(N(CC(=O)NCc2ccccc2Cl)S(=O)(=O)c2c(C)noc2C)c1	i	11%	i	x
S=C(NCc1cccs1)Nc1ccc(Br)cc1Cl	u	35µM*	i	-11%
O=C(O/N=C1\CCCc2ccccc21)c1cccs1	i	8.9µM*	i	-13%
COc1ccc(S(=O)(=O)NCCc2sc(-c3ccccc3)nc2C)cc1F	i	22µM*	i	5%
NC(=O)c1oc2ccccc2c1NC(=O)CCc1ccccc1	i	11µM*	i	1%
SMILES	Abeta rescue	TDP43 rescue	FUS yeast rescue	aSyn rescue
COc1cccc(C(=O)N/N=C/C(Br)=C/c2ccccc2)c1	i	20µM*	i	12%
Cc1c(-c2ccccc2)sc2nc[nH]c(=S)c12	u	16µM*	i	-4%
COc1cccc(N2CCN(C(=O)CN3CCSc4ccccc43)CC2)c1	u	14µM*	i	3%
COc1cc(OC)cc(C(=O)Nc2cccc(-c3cn4ccsc4n3)c2)c1	i	22µM*	u	x
CC(C)C[C@@H]1NC(=O)[C@H]2C[C@]3(c4ccccc4)c4ccccc4N[C@H]3N2C1=O	x	x	i	x
Cc1noc2ncnc(N3CCCC(C(=O)Nc4cccc(C(F)(F)F)c4)C3)c12 (stereo not drawn)	i	30%	i	x
CCC(C)NC(=O)CSc1nnc(-c2cc(OC)c(OC)c(OC)c2)c(-c2cc(OC)c(OC)c(OC)c2)n1 (stereo not drawn)	i	-14%	i	6%
Cc1ccc2c(C(=O)CNc3nccs3)c[nH]c2c1	x	x	x	-3%
COc1ccc(S(=O)(=O)N(CC(=O)N(C)Cc2ccccc2)c2ccc(Cl)cc2)cc1	i	12%	i	x
COc1ccc(N2CCN(C(=O)c3ccc(C)c(NC(=O)c4nsc5ccccc45)c3)CC2)cc1	i	15%	i	x
COc1cc(OC)cc(C(=O)NCCc2csc(-c3cccc(C)c3)n2)c1	i	u	u	x
CCc1ccccc1N(C)C(=O)c1cn(-c2cccc(OC)c2)c(=O)c2ccccc12	i	20µM*	i	x
CCc1cccc(C)c1NC(=O)C1=C(C)C(=O)OC12CCC(C)CC2 (stereo not drawn)	i	0%	i	x
COc1ccc(Cn2c(CCC(=O)Nc3cc(OC)c(OC)c(OC)c3)nc3cccnc32)cc1	i	19%	i	x
Cn1c(SCC(=O)Nc2ccc(C(=O)O)cc2)nc2scc(-c3ccccc3Cl)c2c1=O	i	-1%	35µM*	x
Cc1oc2ncnc(N3CCCCC3)c2c1C(=O)N1CCN(c2cccc(C(F)(F)F)c2)CC1	i	22µM*	u	x
COc1ccc(N(CC(=O)Nc2cc(C)on2)S(=O)(=O)c2cc(C)ccc2C)cc1	i	u	32µM*	15%
CCOC(=O)c1ccc(S(=O)(=O)n2c(=O)oc3ccccc32)cc1	i	24%	i	2%
CCC1CCc2sc(C(=O)N(C)CC(=O)Nc3cccc(OC)c3)cc2C1 (stereo not drawn)	i	8%	x	0%
Cc1cc2c(c(C)c1Cl)C(c1ccc3c(c1)OCO3)CC(=O)O2 (stereo not drawn)	u	22µM*	u	15%
CC(=O)Nc1ccc(NC(=O)c2ccc(-c3c(C)noc3C)c3ccoc23)cc1	i	17%	i	3%
COC(=O)c1ccc2nc(-c3ccccc3)c(Cc3ccccc3OC)n2c1	i	35µM*	i	-6%
Cc1ccc(Cl)cc1-n1ncc2c(NC3CCCCCC3)ncnc21	i	14µM*	i	x
COC(=O)c1cccc(CN2C(=O)SC(Nc3ccccc3C)C2=O)c1 (stereo not drawn)	i	u	i	x
COc1ccc(NC(=O)c2ccco2)cc1NC(=O)c1ccc(C)c(C)c1	i	16µM*	i	x
O=S(=O)(Nc1ccc2c(c1)OCCO2)c1ccc2oc3ccccc3c2c1	i	u	i	25µM*
CCOc1ccc(NC(=O)CSc2nc(=O)[nH]c3c2CCC3)cc1	i	0%	i	x
O=C(c1ccc(-c2ccccc2Cl)o1)N1CCN(c2ccccc2O)CC1	i	22µM*	i	u
Cc1ccc(/C=C/C(=O)OCn2nnc3ccccc3c2=O)o1	i	18µM*	i	u
Cn1c(=O)c2c(nc(Oc3cccc(Br)c3)n2C)n(C)c1=O	u	13µM*	i	5%
